Only some compounds are listed: those with a hit (about 12% of all), similar ones and a draw of the others.
L3MBTL1 inh – qHTS Assay for the Inhibitors of L3MBTL1; AlphaScreen L3MBTL1–H3K9me1 peptide binding; Potency, µM (highest dose often 57.1 µM), for inactives: at the top dose activity, negative = inhibition, usual class: inhibitors; hit rate 0.66% among 230,000; further: on the % scale 0 is the no-effect control and ±100 the full control effect; nearly all actives have a fitted effect of over 60% in size
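L3MBTL1 50 nM + b-AHA-H3(1-15)K9me1 75 nM, 30 min RT; compound added, 30 min RT; streptavidin donor/Ni-chelate acceptor beads 10 ug/mL each final, 30 min RT dark; AlphaScreen read.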
BAZ2B block – qHTS Assay for Inhibitors of BAZ2B; Bromodomain adjacent to zinc finger domain protein 2B (Homo sapiens), Q9UIF8; AlphaScreen BAZ2B-H3K14Ac peptide displacement; Potency, µM (titrated, usually from 114 µM), for the others: top-dose activity change, negative = inhibition, hits mostly inhibitors; hit rate 4.4% among 360,000; further: on the % scale 0 is the no-effect control and ±100 the full control effect; nearly all actives have a fitted effect of over 60% in size
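Inhibition is scored as reduced AlphaScreen emission. The BAZ2B/b-H3(5-23)K14Ac complex (50 nM each) in PBS pH 7.4, 0.01% Tween-20 meets compound (up to 110 uM) for 30 min at RT before bead addition.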
Sfp inh – qHTS Assay for Inhibitors of Bacillus subtilis Sfp phosphopantetheinyl transferase (PPTase); 4'-phosphopantetheinyl transferase ffp (Bacillus subtilis), Q9F4F7; Potency, µM, without a hit: largest response in the series, negative = inhibition, usual class: inhibitors; Biochemical Sfp PPTase activity, qHTS; hit rate 3.5% among 310,000;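 further: the enzyme is Sfp with the accession as filed and its product quenches rhodamine fluorescence; 0% = enzyme reaction without inhibitor and -100% = no enzyme wells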
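Buffer: 50 mM Hepes-Na pH 7.6, 10 mM MgCl2, 0.01% Nonidet P-40, 0.01% BSA. Enzyme 15 nM, pre-exposed to compound 15 min; substrates then added and fluorescence change tracked over 30 min.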
JMJD2A Tudor – qHTS Assay for Inhibitors of JMJD2A-Tudor Domain; Lysine-specific demethylase 4A (Homo sapiens), O75164; AlphaScreen JMJD2A-Tudor / H3K4me3 peptide binding; Potency, µM (top dose mostly 114 µM), for inactives: at the top dose activity change, negative = inhibition, actives largely listed as inhibitors; hit rate 4.4% among 390,000; further: on the % scale 0 is the no-effect control and ±100 the full control effect; nearly all actives have a fitted effect of over 50% in size
G9a block – qHTS Assay for Inhibitors of Histone Lysine Methyltransferase G9a; hit rate 8.8% among 350,000; Potency, µM (highest dose often 102 µM), for inactives: top-dose activity, negative = inhibition, usual class: inhibitors; AID 504332, 2011; G9a H3K9 monomethylation, AlphaScreen, 2 h; Histone-lysine N-methyltransferase EHMT2 (Homo sapiens), Q96KQ7; further: on the % scale 0 is the no-effect control and ±100 the full control effect; nearly all actives have a fitted effect of over 75% in size
Target sequence (Q96KQ7 913-1193 limits assumed): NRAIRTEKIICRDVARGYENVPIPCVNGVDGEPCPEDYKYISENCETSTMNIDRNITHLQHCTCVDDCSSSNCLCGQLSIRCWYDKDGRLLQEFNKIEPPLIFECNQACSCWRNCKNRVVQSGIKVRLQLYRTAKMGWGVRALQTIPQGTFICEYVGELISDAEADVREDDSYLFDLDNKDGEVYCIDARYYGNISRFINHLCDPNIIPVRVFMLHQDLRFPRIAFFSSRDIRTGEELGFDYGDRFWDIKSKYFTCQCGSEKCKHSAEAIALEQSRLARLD
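G9a (20 nM) preincubated 15 min RT with compounds, then 500 nM biotinylated H3K9 peptide and 20 uM SAM added; 2 h RT reaction. Monomethyl-H3K9 product detected by AlphaScreen with anti-H3K9me1 antibody, streptavidin donor and anti-rabbit IgG acceptor beads.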
HP1b binding inh – HTS for Inhibitors of HP1-beta Chromodomain Interactions with Methylated Histone Tails; Potency, µM (highest dose often 114 µM), for the others: at the top dose activity change, negative = inhibition, most hits filed as inhibitors; AlphaScreen HP1-beta / biotin-H3K9me3 peptide binding; Chromobox protein homolog 1 (Homo sapiens), P83916; hit rate 0.56% among 390,000; further: nearly all actives have a fitted effect of over 70% in size
Target sequence (P83916 whole entry, looked up): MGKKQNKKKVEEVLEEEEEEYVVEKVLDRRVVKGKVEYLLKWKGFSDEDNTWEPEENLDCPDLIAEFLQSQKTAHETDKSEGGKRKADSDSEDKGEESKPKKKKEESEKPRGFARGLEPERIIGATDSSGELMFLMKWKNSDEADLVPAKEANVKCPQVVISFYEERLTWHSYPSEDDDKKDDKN
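AlphaScreen: HP1-beta (50 nM) preformed 30 min with biotin-H3(1-18)K9me3 peptide (50 nM) in PBS pH 7.4, 0.01% Tween-20. Compound added for 30 min at RT, then streptavidin donor/nickel chelate acceptor beads (10 ug/mL) for 30 min.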
Active calls of the source: *; ? = inconclusive; . = no result shown; ! = not active in a repeat; [ ] = another dose, or the depositor's remark. The call rests on the fitted dose curve; in most records, active means well fitted curve in the direction sought with a large enough effect; inconclusive means small, poorly fitted or top-dose-only effect, or another doubt; inactive means no such curve, though single readings can be large; an effect the other way counts as inactive or inconclusive. Potency means the concentration at half of the fitted maximal effect.

SMILES	L3MBTL1 inh	BAZ2B block	Sfp inh	JMJD2A Tudor	G9a block	HP1b binding inh
O=C(Nc1ccc(-c2cn3cccnc3n2)cc1)c1ccccc1F	.	-2.7%	.	-14.5%	-3.2%[59 µM]	6.6%[57 µM]
Cc1ccc(C#CC[N+]2(CC#Cc3ccc(C)cc3)CCCCC2)cc1	1.9%	3.5%	-7.9%	-23.4%	89.1µM*	22.5%
O=C(CNC(=O)c1cccc(-n2cnnn2)c1)Nc1ccc(F)c(F)c1	-0.1%	12.1%	.	89.1µM*	?	0.7%
C=CCN1CCc2c(cc(O)c(O)c2Cl)C(c2ccccc2)C1 (stereo not given)	.	?	?	?	7.08µM*!	20.1%
COc1ccc(N2CCN(C(=O)CN3CCN(C(c4ccccc4)c4ccccc4)CC3)CC2)cc1	-13.1%	50.1µM*	3.9%	25.1µM*	?	-72.7%
COc1ccccc1NC(=O)N1c2ccccc2Sc2ccccc21	.	10.6%	.	4.2%	-9.2%[59 µM]	51.1%
CCCOCC1CC(CCc2nc(=S)[nH][nH]2)C(=O)O1 (stereo not given)	8.8%	-1.7%	56.2µM*	5.01µM*	1.78µM*	?
Cc1ccc(C2(O)CN(c3ccccc3)C3=[N+]2CCS3)cc1 (stereo not given)	-2.1%	?	5.3%	-28.4%	5.6%	36.0%
CCOc1cc(C#N)c(NC(=O)c2cccc(S(=O)(=O)N3CCOCC3)c2)cc1OCC	.	?	.	-8.2%	-42.1%[59 µM]	19.8%
Cc1cc(NCCO)nc(-n2nc(C)cc2C)n1	11.3%	14.4%	0.4%	-7.5%	?	42.6%
COc1ccc(-c2nc3ccc(C)cn3c2Nc2ccc3c(c2)OCO3)cc1	.	.	.	-17.7%	?	7.9%
Cc1ccc(-c2cn3nc(N4CCCC(C(=O)Nc5ccc(F)cc5)C4)sc3n2)cc1 (stereo not given)	.	-15.8%	.	-26.1%	-9.0%[59 µM]	5.6%
Cc1ccc(C2(C)NC(=O)N(CC(=O)Nc3nc(-c4ccccn4)cs3)C2=O)cc1 (stereo not given)	?	79.4µM*	.	39.8µM*	-2.4%[0.501 µM]	31.6µM*
Cc1cc(NS(=O)(=O)c2ccccc2)cc(Cl)c1O	2.8%	12.0%	79.4µM*	89.1µM*	2.24µM*	-26.1%
Cc1nn(-c2nnc(NCc3ccccc3)nn2)c(C)c1Br	-29.3%	35.5µM*	-4.1%	50.1µM*	12.6µM*	?
COc1ccc(C(=O)N/N=C(\C)CC(=O)Nc2ccc(N(C)C)cc2)c(OC)c1	7.9%[2.29 µM]	39.8µM*	3.2%	?	13.4%[0.501 µM]	?
Nc1c(-c2nc(-c3cccs3)no2)nnn1-c1cccc(Cl)c1	.	8.7%	.	0.0%	5.7%[59 µM]	51.3%
Cc1cc(-c2ccccc2)nc(N/N=C/c2ccc(O)cc2)n1	-13.7%	-30.6%	.	-24.9%	2.3%[0.501 µM]	12.6%
O=[N+]([O-])c1c(Nc2ccccc2O)cc(Cl)c2nonc12	?	?	-63.6%	?	.	?
Cc1cc(C(=O)COC(=O)c2ccc3c(c2)OCO3)c(C)n1CC1CCCO1 (stereo not given)	10.3%	?	-1.8%	-2.6%	50.1µM*	43.9%
CCOc1ccc(-c2nnc(SCC(=O)NC(C)(C)C)nc2-c2ccc(OCC)c(OC)c2)cc1OC	.	-15.4%	-9.8%	?	50.1µM*	14.2%
COc1cccc(NC(=O)c2oc3ccc(S(=O)(=O)N4CCOCC4)cc3c2C)c1	.	5.0%	2.7%	-14.4%	-41.3%	14.5%
Cc1ccc(NC(=O)c2cc(-c3ccco3)nc3ccccc23)cc1S(=O)(=O)N1CCOCC1	-8.0%	?	-9.8%	-33.1%	?	-18.6%

High-throughput results from PubChem BioAssay.
